Structures are written as SMILES. For some of these results: Potency and affinity values are given separately.

What all share (set-up): scale not given: direction of the effect not stated beside the values
Experiment [1] has as its target Protein translocase subunit SecA (Escherichia coli (strain K12)) (UniProt P10408). Briefly: Assay to Identify E. coli SecA ATPase Inhibitors. It counts as functional. The settings on record: 30 µM.
Experiment [2] addresses T1, Ubiquitin-activating enzyme e1, putative (Leishmania donovani (strain BPK282A1)) (UniProt E9BSI1).
T1 sequence (whole entry): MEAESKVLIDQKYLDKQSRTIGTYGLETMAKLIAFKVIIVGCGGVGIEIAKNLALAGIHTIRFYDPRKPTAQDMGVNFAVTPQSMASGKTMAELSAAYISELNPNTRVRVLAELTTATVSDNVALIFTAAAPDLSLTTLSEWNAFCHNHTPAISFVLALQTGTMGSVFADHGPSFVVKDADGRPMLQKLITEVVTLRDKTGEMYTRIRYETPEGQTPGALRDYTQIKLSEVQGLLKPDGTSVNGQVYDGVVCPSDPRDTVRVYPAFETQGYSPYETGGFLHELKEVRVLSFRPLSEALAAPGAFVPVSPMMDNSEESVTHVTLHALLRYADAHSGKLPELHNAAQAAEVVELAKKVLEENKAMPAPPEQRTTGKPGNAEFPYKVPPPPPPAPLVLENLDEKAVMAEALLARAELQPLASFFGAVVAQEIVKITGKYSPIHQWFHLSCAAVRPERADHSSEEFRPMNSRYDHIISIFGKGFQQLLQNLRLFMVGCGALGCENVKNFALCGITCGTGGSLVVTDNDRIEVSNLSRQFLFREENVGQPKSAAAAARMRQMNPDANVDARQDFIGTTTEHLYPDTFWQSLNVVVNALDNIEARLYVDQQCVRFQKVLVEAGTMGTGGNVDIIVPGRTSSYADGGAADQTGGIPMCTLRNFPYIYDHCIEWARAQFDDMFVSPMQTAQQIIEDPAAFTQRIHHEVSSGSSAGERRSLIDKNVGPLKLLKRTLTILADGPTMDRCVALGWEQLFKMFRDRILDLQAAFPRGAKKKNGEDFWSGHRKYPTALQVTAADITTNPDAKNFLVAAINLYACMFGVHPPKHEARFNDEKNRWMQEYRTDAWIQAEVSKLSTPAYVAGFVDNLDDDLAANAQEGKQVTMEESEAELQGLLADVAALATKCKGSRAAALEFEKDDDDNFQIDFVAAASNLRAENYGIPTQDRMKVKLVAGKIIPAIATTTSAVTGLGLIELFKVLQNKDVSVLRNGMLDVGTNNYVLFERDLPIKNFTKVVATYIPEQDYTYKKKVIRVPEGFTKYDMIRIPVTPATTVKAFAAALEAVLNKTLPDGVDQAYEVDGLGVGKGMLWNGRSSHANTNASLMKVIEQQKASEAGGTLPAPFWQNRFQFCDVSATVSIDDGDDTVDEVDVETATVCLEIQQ
The experiment in a line: Leishmania donovani Ubiquitin Activating Enzyme (LdE1). Type of experiment: functional. The settings on record: 30 µM.

In experiment [3] the target is AMP-activated protein kinase, AMPK (Homo sapiens) (UniProt P54646+O43741+P54619+Q9UGJ0+Q9Y478+Q13131+Q9UGI9). Briefly: AMP-dependent Kinase enzyme assay. An in vitro enzyme assay that detects ADP turnover that is directly proportional to AMPK activity. This uses naive AMPK that is activated during the assay with MK-8722. It counts as functional. As to conditions: 30 µM.

The target of experiment [4] is Sialic acid-binding Ig-like lectin 9 (Homo sapiens) (UniProt Q9Y336). Briefly: Hs-Siglec9 ALPHAscreen SOP 20170721. The settings on record: 10 µM. (Alpha assays give light when donor and acceptor beads are brought close together.)
Chain of Sialic acid-binding Ig-like lectin 9 (Homo sapiens) (Q9Y336 whole entry): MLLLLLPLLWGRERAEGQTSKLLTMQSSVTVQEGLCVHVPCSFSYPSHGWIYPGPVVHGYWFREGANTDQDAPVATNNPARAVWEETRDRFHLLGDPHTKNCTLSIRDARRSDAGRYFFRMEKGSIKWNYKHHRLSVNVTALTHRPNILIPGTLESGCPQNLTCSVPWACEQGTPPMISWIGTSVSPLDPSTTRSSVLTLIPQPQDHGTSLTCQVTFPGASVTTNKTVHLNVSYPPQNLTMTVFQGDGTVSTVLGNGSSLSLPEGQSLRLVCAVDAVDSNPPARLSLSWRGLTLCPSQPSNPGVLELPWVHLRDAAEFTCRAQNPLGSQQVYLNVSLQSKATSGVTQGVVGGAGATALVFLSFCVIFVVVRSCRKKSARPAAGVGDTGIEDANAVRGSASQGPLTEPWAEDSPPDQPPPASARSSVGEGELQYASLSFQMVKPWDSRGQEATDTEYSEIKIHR
The subject of experiment [5] is Trypanosoma cruzi. The experiment in a line: Trypanosoma cruzi phosphomannomutase and mannose-1-phosphate guanylyltransferase assay. It counts as functional. As to conditions: 10 µM.
Experiment [6] has as its target T2, Arginase-2, mitochondrial (Homo sapiens) (UniProt P78540).
T2 sequence (whole entry): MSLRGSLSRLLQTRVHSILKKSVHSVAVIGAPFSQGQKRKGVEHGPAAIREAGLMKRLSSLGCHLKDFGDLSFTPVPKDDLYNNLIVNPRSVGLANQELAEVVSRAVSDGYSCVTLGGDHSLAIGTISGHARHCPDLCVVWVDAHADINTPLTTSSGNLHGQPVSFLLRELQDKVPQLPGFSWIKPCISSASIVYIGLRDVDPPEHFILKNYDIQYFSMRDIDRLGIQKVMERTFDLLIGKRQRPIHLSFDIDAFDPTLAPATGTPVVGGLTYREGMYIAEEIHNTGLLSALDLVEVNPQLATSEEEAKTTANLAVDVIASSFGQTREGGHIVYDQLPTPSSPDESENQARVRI
Briefly: in vitro enzyme assay to detect the production of urea directly proportional to the activity of Arginase II. Further: in the data most compounds retested in dose-response had high values. Type of experiment: functional. The settings on record: 33.3 µM.

The target in experiment [7] is T3, Proteasome subunit beta (Trypanosoma cruzi) (UniProt O96673).
T3 sequence (whole entry): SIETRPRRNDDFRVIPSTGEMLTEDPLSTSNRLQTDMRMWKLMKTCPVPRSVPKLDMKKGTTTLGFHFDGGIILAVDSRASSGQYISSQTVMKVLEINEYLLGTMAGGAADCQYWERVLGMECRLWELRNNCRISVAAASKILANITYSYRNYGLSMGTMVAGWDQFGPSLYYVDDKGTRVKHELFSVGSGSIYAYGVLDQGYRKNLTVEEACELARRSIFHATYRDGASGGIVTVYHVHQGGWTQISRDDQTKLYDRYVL
Briefly: Trypanosoma cruzi proteasome chymotrypsin-like activity (TcProtChymo) assay. Further: in the data most compounds retested in dose-response had high values. Type of experiment: functional. The settings on record: 9.37 µM.

The species entered for experiment [8] is Homo sapiens. The experiment in a line: To identify inhibition of the IFN signalling (Jak-Stat) pathway via expression of an eGFP reporter gene under the control of an IFN-stimulated response element (ISRE) containing MxA promoter. It counts as functional. The settings on record: 30 µM. In general terms: Reporter assays use an easily measured gene product as a stand-in for the process of interest.

Experiment [9] deals with T4, Tyrosyl-tRNA synthetase, putative (Trypanosoma cruzi (strain CL Brener)) (UniProt Q4DSP6).
T4 sequence (whole entry): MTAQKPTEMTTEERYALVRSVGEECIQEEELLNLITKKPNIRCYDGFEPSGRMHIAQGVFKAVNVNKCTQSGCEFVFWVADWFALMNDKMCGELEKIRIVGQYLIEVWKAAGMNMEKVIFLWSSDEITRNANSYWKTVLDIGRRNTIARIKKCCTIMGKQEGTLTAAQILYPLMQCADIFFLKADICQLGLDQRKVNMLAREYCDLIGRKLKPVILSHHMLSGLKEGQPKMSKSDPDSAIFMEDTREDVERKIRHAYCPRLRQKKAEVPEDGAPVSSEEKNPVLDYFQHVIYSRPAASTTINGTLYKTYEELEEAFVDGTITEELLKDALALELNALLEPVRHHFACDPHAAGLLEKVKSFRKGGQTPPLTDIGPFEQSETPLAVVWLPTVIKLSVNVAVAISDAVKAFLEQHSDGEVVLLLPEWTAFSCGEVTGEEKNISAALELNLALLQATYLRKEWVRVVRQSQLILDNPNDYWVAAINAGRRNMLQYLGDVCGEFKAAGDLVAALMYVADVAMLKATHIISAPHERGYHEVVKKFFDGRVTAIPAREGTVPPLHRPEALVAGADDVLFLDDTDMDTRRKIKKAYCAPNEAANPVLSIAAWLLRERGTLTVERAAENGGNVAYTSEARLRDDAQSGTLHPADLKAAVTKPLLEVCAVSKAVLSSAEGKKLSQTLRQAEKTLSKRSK
The experiment in a line: Trypanosoma cruzi tyrosyl tRNA synthetase (TcYRS) _High Tyrosine SOP. Further: in the data most compounds retested in dose-response had high values. It counts as functional. As to conditions: 30 µM.

In experiment [10] the target is T4, Tyrosyl-tRNA synthetase, putative (Trypanosoma cruzi (strain CL Brener)). The experiment in a line: Trypanosoma cruzi tyrosyl tRNA synthetase (TcYRS) SOP. Type of experiment: functional. As to conditions: 30 µM.
The target in experiment [11] is Chromo domain-containing protein 1 (Saccharomyces cerevisiae (strain ATCC 204508 / S288c) (Baker's yeast)) (UniProt P32657). Briefly: ScCHD-1 Enzyme Inhibition Assay. Further: in the data most compounds retested in dose-response had high values. Type of experiment: functional. As to conditions: 30 µM.
Chain of Chromo domain-containing protein 1 (Saccharomyces cerevisiae (strain ATCC 204508 / S288c) (Baker's yeast)) (P32657 whole entry, the tested form may be a part): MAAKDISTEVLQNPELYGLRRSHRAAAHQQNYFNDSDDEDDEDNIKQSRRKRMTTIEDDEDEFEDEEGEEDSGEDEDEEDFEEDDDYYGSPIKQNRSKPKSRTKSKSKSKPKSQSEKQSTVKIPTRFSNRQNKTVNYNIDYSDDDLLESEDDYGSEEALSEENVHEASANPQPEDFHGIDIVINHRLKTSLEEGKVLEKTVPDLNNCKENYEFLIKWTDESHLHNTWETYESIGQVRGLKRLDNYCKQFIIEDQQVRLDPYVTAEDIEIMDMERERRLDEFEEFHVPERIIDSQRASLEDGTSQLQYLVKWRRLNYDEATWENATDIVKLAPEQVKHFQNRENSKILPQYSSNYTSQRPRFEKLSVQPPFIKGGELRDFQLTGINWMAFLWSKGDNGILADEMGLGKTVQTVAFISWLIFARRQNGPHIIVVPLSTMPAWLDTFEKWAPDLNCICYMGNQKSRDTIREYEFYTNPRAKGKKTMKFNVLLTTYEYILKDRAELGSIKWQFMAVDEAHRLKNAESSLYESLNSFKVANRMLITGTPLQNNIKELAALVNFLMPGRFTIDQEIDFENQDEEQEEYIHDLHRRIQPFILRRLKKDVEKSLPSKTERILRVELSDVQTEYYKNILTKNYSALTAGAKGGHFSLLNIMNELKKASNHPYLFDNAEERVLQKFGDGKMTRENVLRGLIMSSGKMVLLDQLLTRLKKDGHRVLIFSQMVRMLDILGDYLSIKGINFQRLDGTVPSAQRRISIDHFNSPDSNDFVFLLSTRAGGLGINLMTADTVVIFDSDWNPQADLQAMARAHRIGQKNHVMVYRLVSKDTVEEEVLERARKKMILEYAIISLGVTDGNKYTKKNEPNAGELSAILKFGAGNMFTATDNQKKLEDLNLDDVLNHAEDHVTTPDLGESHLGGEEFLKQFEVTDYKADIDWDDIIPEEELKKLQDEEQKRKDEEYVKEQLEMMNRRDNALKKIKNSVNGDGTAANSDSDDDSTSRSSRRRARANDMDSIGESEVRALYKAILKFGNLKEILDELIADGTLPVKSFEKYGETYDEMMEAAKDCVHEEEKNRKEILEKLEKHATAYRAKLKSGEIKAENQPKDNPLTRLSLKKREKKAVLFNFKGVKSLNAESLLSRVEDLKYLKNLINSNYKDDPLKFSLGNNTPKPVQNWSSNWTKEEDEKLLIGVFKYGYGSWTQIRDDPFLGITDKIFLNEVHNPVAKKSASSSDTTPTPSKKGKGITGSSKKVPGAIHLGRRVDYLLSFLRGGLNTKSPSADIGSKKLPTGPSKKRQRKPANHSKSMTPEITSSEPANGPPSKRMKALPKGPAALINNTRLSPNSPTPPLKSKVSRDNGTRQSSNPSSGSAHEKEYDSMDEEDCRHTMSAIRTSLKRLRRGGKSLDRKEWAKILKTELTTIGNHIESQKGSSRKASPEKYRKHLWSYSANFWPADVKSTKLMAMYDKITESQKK

Chain of Protein translocase subunit SecA (Escherichia coli (strain K12)) (P10408 whole entry): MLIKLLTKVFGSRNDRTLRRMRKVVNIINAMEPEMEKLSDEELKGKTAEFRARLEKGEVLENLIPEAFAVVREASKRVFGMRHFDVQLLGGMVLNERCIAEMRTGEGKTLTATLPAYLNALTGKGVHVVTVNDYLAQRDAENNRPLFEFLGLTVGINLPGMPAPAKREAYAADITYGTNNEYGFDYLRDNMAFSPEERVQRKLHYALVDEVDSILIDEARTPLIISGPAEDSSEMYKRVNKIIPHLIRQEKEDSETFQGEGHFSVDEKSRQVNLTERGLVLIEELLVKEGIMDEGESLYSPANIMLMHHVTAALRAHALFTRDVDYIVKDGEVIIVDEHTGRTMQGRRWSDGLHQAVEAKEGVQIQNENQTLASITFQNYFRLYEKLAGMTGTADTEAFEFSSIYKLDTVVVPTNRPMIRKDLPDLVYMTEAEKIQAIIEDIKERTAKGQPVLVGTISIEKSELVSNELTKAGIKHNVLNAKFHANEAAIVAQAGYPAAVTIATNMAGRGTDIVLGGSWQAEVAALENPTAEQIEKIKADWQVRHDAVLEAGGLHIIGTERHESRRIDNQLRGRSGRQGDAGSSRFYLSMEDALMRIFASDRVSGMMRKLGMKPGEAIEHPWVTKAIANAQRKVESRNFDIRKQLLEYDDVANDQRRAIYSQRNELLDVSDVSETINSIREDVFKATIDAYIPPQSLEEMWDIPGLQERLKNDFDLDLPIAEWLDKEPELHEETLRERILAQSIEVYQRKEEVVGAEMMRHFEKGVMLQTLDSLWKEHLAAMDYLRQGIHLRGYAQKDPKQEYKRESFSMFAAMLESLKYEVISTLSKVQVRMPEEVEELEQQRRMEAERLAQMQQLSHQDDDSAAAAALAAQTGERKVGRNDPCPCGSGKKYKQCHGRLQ

On to `O=S1(=O)COCCN1Cc1ccc(Cl)c(F)c1`, for which the Percent Effect was 0.108% in experiment [1]; 16.2% in experiment [2]; -3.31% in experiment [3]; 17.6% in [4]; 3.28% in experiment [5]; 2.38% in [6]. In addition, the Percent Effect is 14.7% in experiment [7]; 0.549% in experiment [8]; 5.82% in [9]; 14.6% in [10]; -5.23% in [11].
`NC(=O)c1cnn2c1NCC(CNCCCOc1ccccc1F)C2` (stereo unspecified): the Percent Effect in experiment [1] was -2.54%; in [2], 5.26%; in [3], 0.424%; in experiment [4] it was 14.6%; in experiment [5], 3.38%; in experiment [6] it was -1.15%. Moreover, the Percent Effect was 0.167% in experiment [7]; 2.29% in experiment [8]; 9.31% in experiment [9]; 12.2% in experiment [10]; -10.9% in experiment [11].
As for `C1CC(c2noc(C3CC3)n2)CN(Cc2noc(C3CC3)n2)C1` (stereo unspecified), the Percent Effect in experiment [1] is -3.36%; in [2], 0%; in [3], -13.1%; in [4] it was 11.5%; in experiment [5], -3.11%; in [6], -1.6%. Also, the Percent Effect was 1.62% in [7]; -3.78% in experiment [8]; 0.493% in experiment [9]; 1.24% in [10]; 1.88% in experiment [11].
Consider `O=C1CC2(CCCCC2)CC(=O)N1CC(O)COCc1ccc(Cl)cc1` (stereo unspecified), for which the Percent Effect in experiment [1] was -4.15%; in experiment [2], -10.8%; in experiment [3], -0.127%; in experiment [4], -2.3%; in experiment [5] it was -1.66%; in experiment [6] it was -0.744%. The Percent Effect in experiment [7] is -2.66%; in [8], 2.65%; in experiment [9], -2.15%; in experiment [10], -6.17%; in [11] it was 6.87%.
In the case of `COCC(=O)N1CC[C@@H]2O[C@@H](COCc3csc(C)n3)CC[C@@H]21`, the Percent Effect in experiment [1] is -2.35%; in [2], 13.5%; in [3] it was 4.29%; in experiment [4], -14.3%; in experiment [5], -2.25%; in [6], 7.96%. Further, the Percent Effect in experiment [7] is 26.9%; in [8], -1.3%; in [9], 8.65%; in experiment [10], 12.8%; in experiment [11] it was -4.47%.
With `COCCn1c2c(ccc1=O)CC(NS(C)(=O)=O)CC2` (stereo unspecified), the Percent Effect in experiment [1] is -3.49%; in [2], 13.3%; in [3], -2.12%; in experiment [4], -9.48%; in experiment [5], -7.68%; in experiment [6] it was -1.63%. Besides, the Percent Effect in [7] is -1.15%; in [8] it was 10.7%; in [9], 0%; in experiment [10], 3.85%; in experiment [11], -4.29%.
As to `Cc1ccc(CN2CC[C@H]3OCC[C@@H](c4nc(C)no4)[C@H]3C2)cc1`, the Percent Effect in experiment [1] is -4.22%; in [2], 5.41%; in [3], 2.69%; in [4] it was -2.48%; in [5], 7.14%; in experiment [6], -4.14%. Also, the Percent Effect in experiment [7] is 15.3%; in experiment [8], -21.7%; in [9], 0%; in experiment [10] it was 10.3%; in experiment [11] it was 0.212%.
Consider `CC(C)c1nn(C)c(Cl)c1CNCC(O)c1cccc(F)c1` (stereo unspecified), for which the Percent Effect in [1] was -7.69%; in experiment [2], 5.2%; in experiment [3], -1.22%; in [4], -3.98%; in [5], 7.35%; in experiment [6] it was -2.32%. The Percent Effect is 15.8% in [7]; 4.38% in experiment [8]; 7.62% in experiment [9]; 30.6% in experiment [10]; -7% in experiment [11].
Turning to `CCc1nc(NCC(=O)N2CCOCC2)c2c(n1)c(C)nn2CC`, the Percent Effect was -2.78% in [1]; 6.67% in experiment [2]; 0.5% in [3]; 7.26% in experiment [4]; -6.09% in [5]; -6.87% in experiment [6]. The Percent Effect is 10.7% in experiment [7]; -5.15% in experiment [8]; 2.12% in experiment [9]; 5.13% in [10]; -5.78% in experiment [11].
`CN(C)C(=O)NCc1cc2n(n1)CCN(C[C@H]1[C@@H]3CNC[C@@H]31)C2`: the Percent Effect is -4.24% in experiment [1]; 13.5% in [2]; -5.71% in experiment [3]; 30.6% in [4]; 9.65% in experiment [5]; 15.7% in experiment [6]. The Percent Effect is 9.65% in experiment [7]; 10.3% in experiment [8]; 3.7% in [9]; 19.5% in [10]; -12.2% in experiment [11].
As for `Cc1ccc(NC(C)C(=O)NCc2cccs2)cc1C` (stereo unspecified), the Percent Effect in experiment [1] was -1.89%; in experiment [2] it was 16.4%; in experiment [3], 6.74%; in experiment [4] it was 8.58%; in experiment [5], 0.196%; in experiment [6] it was -4.54%. Also, the Percent Effect was 17.8% in [7]; 21.3% in [8]; -1.07% in [9]; 20% in experiment [10]; -5.22% in experiment [11].

The values above are taken from ChEMBL document CHEMBL3988442, “University of Dundee, Small-Polar-MMV Screening Library” (2021).
